# Compound activity: PubChem BioAssay, The Scripps Research Institute Molecular Screening Center
# GPR151 ag: activators of human GPR151, primary screen, cell-based, PathHunter beta-arrestin, luminescence; 650,000 compounds, 1% hits; PathHunter beta-arrestin GPR151 cells; AID 1508602, 2020; activation, % at 11.2 µM; in the data active means activation above about 4.9%;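 further: 0% = median of compound wells and 100% = cells with positive control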
# Target sequence (Q8TDV0 whole entry, looked up): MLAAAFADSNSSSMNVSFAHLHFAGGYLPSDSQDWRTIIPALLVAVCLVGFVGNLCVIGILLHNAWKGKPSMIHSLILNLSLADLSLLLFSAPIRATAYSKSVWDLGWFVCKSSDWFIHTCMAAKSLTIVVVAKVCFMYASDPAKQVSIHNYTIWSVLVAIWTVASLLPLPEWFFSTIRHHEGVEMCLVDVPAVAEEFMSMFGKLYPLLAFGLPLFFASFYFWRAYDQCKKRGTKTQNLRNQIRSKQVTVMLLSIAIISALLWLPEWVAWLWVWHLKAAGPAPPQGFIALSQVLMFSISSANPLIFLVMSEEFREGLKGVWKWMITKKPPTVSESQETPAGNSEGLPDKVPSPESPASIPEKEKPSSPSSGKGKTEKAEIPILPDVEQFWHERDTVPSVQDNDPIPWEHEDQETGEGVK
# FBW7 activator: FBW7 E3 ligase activators, primary screen, biochemical, AlphaScreen, human | 650,000 compounds, 0.13% hits | AlphaScreen FBW7–phospho-cyclin E peptide binding, activator screen | F-box/WD repeat-containing protein 7 (Homo sapiens), Q969H0 | normalized activity (activation), % at 26.1 µM; in the data active means normalized activity above about 1.9%;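 further: purified mutant Fbw7 with reduced substrate affinity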
# TEAD-YAP block: TEAD-YAP interaction inhibition, primary screen, TEAD-YAP interaction inhibitor project, luminescence, HEK-TIYL cells. TEAD-Gal4/YAP UAS-luciferase luminescence. inhibition, % at 9.12 µM. 640,000 compounds, 1.4% hits; in the data active means inhibition above about 32%;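 further: 0% = median of test compound wells and 100% = reference inhibitor wells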
# MITF inh: MITF inhibitors, primary screen, biochemical, AlphaScreen, human; AlphaScreen MITF homodimerization, bead proximity signal; 650,000 compounds, 0.91% hits; AID 1259374, 2018; inhibition, % at 2.6 µM; Microphthalmia-associated transcription factor (Homo sapiens), O75030; in the data active means inhibition above about 50%;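 further: 0% = vehicle wells with protein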
# The depositor's hits bear a star. Compounds with a hit are over-represented: about 3.4% of the library has one in this group of screens.
SMILES,GPR151 ag,FBW7 activator,TEAD-YAP block,MITF inh
COc1cc(NC(=O)c2cccc(-n3cc(NS(=O)(=O)c4ccccc4)cn3)c2)cc(OC)c1OC,0.9,-0.1,9.0,4.3
CCCCCCOc1ccc(C(=O)O)cc1,-4.5,-0.1,-0.1,-27.4
c1ccc(-c2ccnc(Nc3ccc(-n4ccnn4)cc3)n2)cc1,-0.6,0.2,-24.0,13.0
COc1cccc(C2Nc3ccc(C(=O)c4ccccc4)cc3NC3=C2C(=O)CCC3)c1 (configuration not stated),1.0,0.1,60.0*,-1.9
Nc1nc(-c2ccco2)nn1C(=O)c1ccccc1,-0.3,2.0*,-2.1,16.4
Cc1ccc(CNc2nc3ccccc3s2)s1,1.4,0.1,65.9*,-0.2
CCC(C)NC(=O)C1=C(C)C(=O)OC12CCCCCC2 (configuration not stated),-1.3,0.4,8.4,15.4
COc1ccc(/C=N\Nc2ncccc2[N+](=O)[O-])c(OC)c1,-7.1,-0.5,41.0*,1.9
COC(=O)C1=NNC2C(=O)N(c3cccc4ccccc34)C(=O)C12 (configuration not stated),-0.3,0.2,-2.0,-8.1
Clc1ccc(OCc2nc(-c3ccccn3)no2)c(Cl)c1,-4.7,-0.3,36.4*,5.0
CC(C)c1ccc(-c2cc(C(=O)O)c3ccccc3n2)cc1,-4.7,0.3,73.5*,8.8
O=S(=O)(NCc1cccnc1)c1ccc(Cc2ccc(S(=O)(=O)NCc3cccnc3)cc2)cc1,-0.5,-0.2,51.5*,4.8
O=C(N/N=C/c1ccc([N+](=O)[O-])cc1)c1cccc(O)c1,-2.1,0.4,40.4*,12.4
CC(C)(C)c1nc2scc(-c3ccc(Br)cc3)c2c(=O)o1,0.3,0.2,34.2*,9.4
CCc1ccc(NC(=O)c2c(-c3ccccc3)noc2C)cc1,1.7,0.1,8.1,0.2
CCOC(=O)c1cc(-c2ccccc2)sc1NC(=O)c1cccnc1,-0.4,0.2,-1.7,9.5
O=C(NC(c1ccccc1)c1ccc2cccnc2c1O)c1ccccc1 (configuration not stated),0.7,-1.5,22.0,23.9
COc1ccc(/C=N/Nc2ncnc3nc[nH]c23)cc1O,0.0,0.4,36.9*,10.0
COc1cc(OC)cc(C(=O)N/N=C(\C)CC(=O)Nc2cccc(C)c2C)c1,2.3,0.0,49.9*,-8.3
Cc1ccc(O)c(/C=N/NC(=O)c2ccccn2)c1,-3.6,-1.3,-12.7,56.8*
CC1Cc2ccccc2N1S(=O)(=O)c1ccc2c(c1)oc(=O)n2C (configuration not stated),0.7,0.2,49.2*,-3.4
CCOc1ccccc1CN(CCc1ccc2c(c1)OCO2)Cc1cc(OC)c(OC)cc1OC,-0.7,-0.2,1.0,14.4
CC(C)Cn1c(CN2CCN(c3cccc(Cl)c3)CC2)nc2c1c(=O)n(C)c(=O)n2C,-1.0,0.7,3.9,13.4
NC(=O)CN1CCCC1=Nc1ccccc1,-1.0,-0.1,-0.3,-3.8
O=C(Nc1ccc(F)c(Cl)c1)c1ccc(Cl)c([N+](=O)[O-])c1,1.3,0.0,1.8,3.3
SMILES,GPR151 ag,FBW7 activator,TEAD-YAP block,MITF inh
Cc1ccc(OCCCn2cnc3ccccc32)cc1,-1.5,-0.1,-54.1,-2.1
CCN1CCN(CC(=O)c2cc(C)n(-c3ccc(F)cc3)c2C)CC1,1.0,-0.1,-6.2,79.5*
Cc1ccc(O)c(C2=Nc3ccccc3N=C(c3cccc(Br)c3)C2)c1,0.2,-0.1,-77.0,-6.6
CC(=O)O[C@@H]1[C@@H](O)CN[C@@H]1Cc1ccccc1,-2.5,-0.1,101.2*,-1.7
COC(=O)C(CCCCNC(=O)c1ccccc1)NC(=O)c1ccccc1 (configuration not stated),-0.4,-0.1,3.0,6.4
Cc1cc(/C=C(\C#N)C(=O)N2CCOCC2)c(C)n1C1CCCC1,-2.6,-0.1,32.4*,5.7
O=C(CSC1=NCCS1)Nc1ccc(F)c(Cl)c1,-1.1,0.1,-0.6,-17.9
COc1ccc(OC)c(CN2CCN(C(=O)c3cc(OC)c(OC)c(OC)c3)CC2)c1,0.5,-0.2,16.5,35.5
CCN(CC)S(=O)(=O)c1cc([N+](=O)[O-])ccc1N/N=C/c1ccc([N+](=O)[O-])o1,-1.6,0.3,5.7,16.7
CCCOc1ccc(C2/C(=C(/O)c3ccc(S(=O)(=O)N(C)C)cc3)C(=O)C(=O)N2Cc2cccnc2)cc1 (configuration not stated),-0.4,0.0,-7.8,-3.0
COc1ccc(-c2nc(C(=O)Nc3cc(OC)c(OC)c(OC)c3)cs2)cc1,-0.4,1.1,13.6,1.8
Cc1cc(-c2ccc(S(=O)(=O)N3CCc4ccccc43)cc2)on1,-0.8,0.1,58.1*,14.7
CCOC(=O)c1nn(CCO)c2c1CN(CCC(C)c1ccc(C)o1)CC2 (configuration not stated),1.9,0.0,-0.6,5.1
CN(C)C(=O)c1cc(CNCc2cn(C)c3ccccc23)cc(NC(=O)c2ccccn2)c1,0.1,-0.1,2.1,0.3
COC(=O)Cc1ccc(NC(=O)c2ccc(C(C)(C)C)cc2)cc1,1.5,0.3,70.8*,-10.9
CCOC(=O)C1(Cc2cccc(F)c2)CCN(Cc2cccnc2)CC1,1.4,-0.2,-1.1,-13.0
CC1CCC(N2CCN(Cc3ccc(F)cc3)CC2)CC1 (configuration not stated),0.2,-0.1,-3.2,34.0
COc1ccc(CCNc2cc(C)nc(Nc3ccc(N4CCOCC4)cc3)n2)cc1,4.4,-0.3,60.3*,21.8
O=C(Nc1ccc(Oc2cccnc2)cc1)C1CCN(Cc2ccc(F)cc2)CC1,0.3,-0.2,5.9,-4.9
COc1ccccc1NC(=S)NC(=O)c1ccccc1OC,-1.1,0.0,39.4*,7.1
COc1cc(OC)cc(C(=O)N/N=C\c2ccc(OCC(N)=O)cc2)c1,0.3,0.1,55.7*,7.6
O=C(CNC(=O)c1cccc(Br)c1)N/N=C/c1cn[nH]c1-c1ccccc1,0.5,0.0,6.7,2.3
O=C(Nc1cccc(O)c1)c1cc(-c2ccc(O)cc2)on1,-2.7,0.1,65.3*,5.1
Nc1ccc(-c2nc3ccccc3s2)cc1,-8.6,0.1,50.9*,-7.6
CC(C)(C)C(=O)NC1CCN(Cc2nnnn2Cc2ccco2)CC1,-4.9,0.1,70.5*,-0.6
COc1cc(Nc2nc(NCc3nc4ccccc4[nH]3)c3ncn(Cc4ccc(C(F)(F)F)cc4)c3n2)cc(OC)c1OC,-0.5,0.0,42.9*,3.7
NC(=O)c1ccc(-c2nc(NCc3cccnc3)c3ncn(-c4ccccc4)c3n2)cc1,0.2,0.1,54.9*,2.3
c1ccc(N2CCN(c3nc(NC4CC4)c4ncn(-c5ccsc5)c4n3)CC2)nc1,0.9,0.1,48.5*,0.2
